Data: paper PMC7862700, “An all-to-all approach to the identification of sequence-specific readers for epigenetic DNA modifications on cytosine”

Assays:
Assay in all cases: DAPPL (digital affinity profiling via proximity ligation, sequencing); 10 mM Tris-HCl pH 7.5, 50 mM NaCl, 1 mM DTT, 4% glycerol, room temperature, 30 min; GST-TFs on glutathione beads, 16-mer random dsDNA library, 0.1% formaldehyde crosslink after washing; high values mean tight binding
Settings in all cases: protein: recombinant; tags: N-terminal GST; dsDNA, one strand shown
[1] = biological target: T1, ELK1 (Homo sapiens, UniProt P19419 1-428)
T1 sequence: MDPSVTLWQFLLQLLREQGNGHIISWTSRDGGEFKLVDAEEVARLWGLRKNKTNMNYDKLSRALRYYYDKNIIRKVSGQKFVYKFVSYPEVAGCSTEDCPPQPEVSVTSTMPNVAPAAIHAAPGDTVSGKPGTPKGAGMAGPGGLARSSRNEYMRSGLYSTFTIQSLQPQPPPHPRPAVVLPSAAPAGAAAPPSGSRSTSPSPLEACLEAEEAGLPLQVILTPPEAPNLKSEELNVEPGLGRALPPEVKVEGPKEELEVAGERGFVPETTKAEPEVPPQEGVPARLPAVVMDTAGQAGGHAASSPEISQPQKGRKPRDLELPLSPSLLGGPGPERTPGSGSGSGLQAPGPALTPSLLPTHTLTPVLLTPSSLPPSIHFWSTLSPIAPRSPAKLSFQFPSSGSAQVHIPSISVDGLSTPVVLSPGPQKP
How it was run: (§1)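 After expression in yeast as GST fusions, human transcription factors were bound to glutathione beads, DNA-barcoded and mixed with a tag-only sample. The pools were incubated with 200 nmole of a 16-mer random double-stranded DNA library in Tris/NaCl/DTT/glycerol buffer (30 min, room temperature), washed and crosslinked with 0.1% formaldehyde. Proximity ligation with BsaI/T4 ligase ran for 1 h at 37 °C, before PCR amplification and sequencing on an Illumina NextSeq500. Binding signal is a hexamer's read frequency for a factor divided by its frequency for the tag-only sample.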

[2] = biological target: T2, ERG (Homo sapiens, UniProt P11308 1-479)
T2 sequence: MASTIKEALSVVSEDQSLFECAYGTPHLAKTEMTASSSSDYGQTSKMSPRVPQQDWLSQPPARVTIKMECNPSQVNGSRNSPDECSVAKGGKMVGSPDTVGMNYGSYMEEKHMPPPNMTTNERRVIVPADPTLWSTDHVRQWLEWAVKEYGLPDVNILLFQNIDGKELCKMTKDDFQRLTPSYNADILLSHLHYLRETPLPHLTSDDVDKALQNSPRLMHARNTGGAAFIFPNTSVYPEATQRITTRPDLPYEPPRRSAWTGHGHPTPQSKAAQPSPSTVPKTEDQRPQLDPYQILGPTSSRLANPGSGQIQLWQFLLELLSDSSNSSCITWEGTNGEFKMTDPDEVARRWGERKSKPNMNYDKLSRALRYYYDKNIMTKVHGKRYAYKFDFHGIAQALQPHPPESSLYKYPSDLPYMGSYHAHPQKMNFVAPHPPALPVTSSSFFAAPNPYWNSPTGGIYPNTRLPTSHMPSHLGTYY
How it was run: as §1

[3] = biological target: T3, EHF (Homo sapiens, UniProt Q9NZC4 1-300)
T3 sequence: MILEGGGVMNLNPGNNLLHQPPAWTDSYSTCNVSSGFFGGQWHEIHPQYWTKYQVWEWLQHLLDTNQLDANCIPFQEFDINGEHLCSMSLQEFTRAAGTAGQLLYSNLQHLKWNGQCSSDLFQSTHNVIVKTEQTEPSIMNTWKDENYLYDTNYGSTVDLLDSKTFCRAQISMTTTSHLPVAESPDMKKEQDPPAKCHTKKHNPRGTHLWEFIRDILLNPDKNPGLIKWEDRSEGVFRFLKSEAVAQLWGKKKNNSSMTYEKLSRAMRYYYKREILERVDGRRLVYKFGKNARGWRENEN
How it was run: as §1

[4] = biological target: SPIB (Homo sapiens, UniProt Q01892 1-262)
How it was run: as §1

[5] = biological target: T4, ELK3 (Homo sapiens, UniProt P41970 1-407)
T4 sequence: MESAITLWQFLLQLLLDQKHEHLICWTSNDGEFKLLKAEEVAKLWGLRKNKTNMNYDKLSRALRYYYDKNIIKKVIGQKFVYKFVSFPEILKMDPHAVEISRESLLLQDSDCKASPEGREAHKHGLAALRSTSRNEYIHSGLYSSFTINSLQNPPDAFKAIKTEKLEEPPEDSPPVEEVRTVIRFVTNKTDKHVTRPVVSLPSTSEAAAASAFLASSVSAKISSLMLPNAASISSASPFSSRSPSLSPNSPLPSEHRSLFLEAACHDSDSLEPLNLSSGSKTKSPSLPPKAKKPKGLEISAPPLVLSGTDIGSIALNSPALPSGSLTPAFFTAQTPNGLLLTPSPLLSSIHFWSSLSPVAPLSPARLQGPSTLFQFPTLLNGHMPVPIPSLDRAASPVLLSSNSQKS
How it was run: as §1

[6] = biological target: ETV5 (Homo sapiens, UniProt P41161 1-510)
How it was run: as §1

[7] = biological target: T5, SPIC (Homo sapiens, UniProt Q8N5J4 1-248)
T5 sequence: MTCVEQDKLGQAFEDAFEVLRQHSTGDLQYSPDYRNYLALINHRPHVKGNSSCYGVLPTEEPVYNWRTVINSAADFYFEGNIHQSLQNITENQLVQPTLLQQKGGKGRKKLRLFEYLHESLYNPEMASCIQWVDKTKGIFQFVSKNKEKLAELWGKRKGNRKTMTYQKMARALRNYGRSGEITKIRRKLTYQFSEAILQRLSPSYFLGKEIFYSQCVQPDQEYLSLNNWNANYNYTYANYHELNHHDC
How it was run: as §1

[8] = biological target: ELF4 (Homo sapiens, UniProt Q99607 1-663)
How it was run: as §1

[9] = biological target: T6, ELK4 (Homo sapiens, UniProt P28324-2 1-405)
T6 sequence: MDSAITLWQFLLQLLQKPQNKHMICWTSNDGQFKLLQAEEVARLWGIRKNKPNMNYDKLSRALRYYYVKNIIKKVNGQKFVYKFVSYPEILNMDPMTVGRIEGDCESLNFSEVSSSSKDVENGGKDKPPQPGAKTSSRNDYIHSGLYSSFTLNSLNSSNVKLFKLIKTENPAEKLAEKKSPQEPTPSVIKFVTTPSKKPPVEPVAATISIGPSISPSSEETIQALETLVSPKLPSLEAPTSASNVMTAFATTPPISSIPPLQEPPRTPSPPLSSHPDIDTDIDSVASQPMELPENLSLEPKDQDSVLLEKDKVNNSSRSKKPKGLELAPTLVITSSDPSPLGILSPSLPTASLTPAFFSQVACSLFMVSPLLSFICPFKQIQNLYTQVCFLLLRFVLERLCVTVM
How it was run: as §1

[10] = biological target: ETV1 (Homo sapiens, UniProt P50549 1-477)
How it was run: as §1

[11] = biological target: T7, ERF (Homo sapiens, UniProt P50548 1-548)
T7 sequence: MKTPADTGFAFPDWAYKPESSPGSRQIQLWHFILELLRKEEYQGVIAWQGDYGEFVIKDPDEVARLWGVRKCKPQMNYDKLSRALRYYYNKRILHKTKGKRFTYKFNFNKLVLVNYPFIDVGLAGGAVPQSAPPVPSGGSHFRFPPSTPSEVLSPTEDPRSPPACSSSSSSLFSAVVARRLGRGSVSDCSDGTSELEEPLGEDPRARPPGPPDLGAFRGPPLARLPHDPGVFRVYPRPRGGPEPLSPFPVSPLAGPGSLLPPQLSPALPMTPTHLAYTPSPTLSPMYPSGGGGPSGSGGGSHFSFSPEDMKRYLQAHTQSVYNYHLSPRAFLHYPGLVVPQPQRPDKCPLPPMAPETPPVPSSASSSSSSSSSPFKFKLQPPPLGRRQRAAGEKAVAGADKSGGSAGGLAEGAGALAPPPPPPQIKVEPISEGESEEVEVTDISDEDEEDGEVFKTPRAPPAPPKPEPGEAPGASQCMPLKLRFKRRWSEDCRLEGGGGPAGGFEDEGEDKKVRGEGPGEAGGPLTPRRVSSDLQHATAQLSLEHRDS
How it was run: as §1

[12] = biological target: T8, ETV3L (Homo sapiens, UniProt Q6ZN32 1-361)
T8 sequence: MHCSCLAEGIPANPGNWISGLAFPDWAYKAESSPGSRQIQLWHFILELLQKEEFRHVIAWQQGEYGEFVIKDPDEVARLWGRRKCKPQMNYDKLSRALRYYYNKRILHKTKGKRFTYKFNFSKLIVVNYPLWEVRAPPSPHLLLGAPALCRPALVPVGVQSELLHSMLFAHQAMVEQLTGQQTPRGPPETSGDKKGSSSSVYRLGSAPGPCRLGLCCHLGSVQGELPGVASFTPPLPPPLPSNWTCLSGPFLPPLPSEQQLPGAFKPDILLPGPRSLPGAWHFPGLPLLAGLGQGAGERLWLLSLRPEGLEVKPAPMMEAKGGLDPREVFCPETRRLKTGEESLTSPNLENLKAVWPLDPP
How it was run: as §1

[13] = biological target: T9, SPDEF (Homo sapiens, UniProt O95238 1-335)
T9 sequence: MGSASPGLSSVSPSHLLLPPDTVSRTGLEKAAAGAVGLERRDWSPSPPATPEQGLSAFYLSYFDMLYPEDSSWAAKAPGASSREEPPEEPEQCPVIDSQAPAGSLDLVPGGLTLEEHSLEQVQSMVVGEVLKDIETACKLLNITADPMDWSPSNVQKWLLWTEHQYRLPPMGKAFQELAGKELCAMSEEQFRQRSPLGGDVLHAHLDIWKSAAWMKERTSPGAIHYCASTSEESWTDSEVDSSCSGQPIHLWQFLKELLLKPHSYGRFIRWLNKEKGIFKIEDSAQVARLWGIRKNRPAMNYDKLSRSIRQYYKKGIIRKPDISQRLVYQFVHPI
How it was run: as §1

[14] = biological target: T10, ETV7 (Homo sapiens, UniProt Q9Y603 1-341)
T10 sequence: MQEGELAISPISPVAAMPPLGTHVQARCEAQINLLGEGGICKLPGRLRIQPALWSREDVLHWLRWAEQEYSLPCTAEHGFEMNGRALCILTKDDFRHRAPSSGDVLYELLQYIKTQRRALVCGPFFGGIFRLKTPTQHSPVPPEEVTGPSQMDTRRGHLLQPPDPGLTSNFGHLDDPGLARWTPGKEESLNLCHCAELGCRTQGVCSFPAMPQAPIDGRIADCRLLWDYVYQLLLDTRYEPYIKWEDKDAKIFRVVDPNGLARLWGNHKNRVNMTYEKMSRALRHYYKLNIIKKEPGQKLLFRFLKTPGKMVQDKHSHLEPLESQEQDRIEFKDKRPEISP
How it was run: as §1

[15] = biological target: T11, ETV3 (Homo sapiens, UniProt P41162-2 1-143)
T11 sequence: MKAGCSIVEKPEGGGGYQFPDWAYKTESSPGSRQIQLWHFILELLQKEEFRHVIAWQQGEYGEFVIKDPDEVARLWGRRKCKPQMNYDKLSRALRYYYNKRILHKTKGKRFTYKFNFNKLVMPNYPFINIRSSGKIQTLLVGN
How it was run: as §1

[16] = biological target: ETV6 (Homo sapiens, UniProt P41212 1-452)
How it was run: as §1

Chain of ELF4 (Q99607 whole entry): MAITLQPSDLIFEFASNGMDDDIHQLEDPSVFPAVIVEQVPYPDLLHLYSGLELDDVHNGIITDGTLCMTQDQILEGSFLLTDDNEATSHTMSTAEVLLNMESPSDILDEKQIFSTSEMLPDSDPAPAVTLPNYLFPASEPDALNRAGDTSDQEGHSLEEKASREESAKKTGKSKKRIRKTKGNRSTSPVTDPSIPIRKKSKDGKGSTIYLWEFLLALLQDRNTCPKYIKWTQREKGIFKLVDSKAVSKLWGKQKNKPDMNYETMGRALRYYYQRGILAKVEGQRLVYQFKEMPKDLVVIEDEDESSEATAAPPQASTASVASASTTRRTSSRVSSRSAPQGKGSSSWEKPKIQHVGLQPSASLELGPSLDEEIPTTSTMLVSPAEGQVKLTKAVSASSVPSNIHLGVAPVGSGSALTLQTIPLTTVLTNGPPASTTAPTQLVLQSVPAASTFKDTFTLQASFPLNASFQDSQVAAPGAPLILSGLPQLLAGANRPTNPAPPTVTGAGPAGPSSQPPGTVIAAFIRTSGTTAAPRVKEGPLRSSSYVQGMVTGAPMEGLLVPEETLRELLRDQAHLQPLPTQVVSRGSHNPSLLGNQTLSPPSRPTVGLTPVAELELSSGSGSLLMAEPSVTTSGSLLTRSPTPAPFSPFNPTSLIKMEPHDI
Chain of ETV6 (P41212 whole entry): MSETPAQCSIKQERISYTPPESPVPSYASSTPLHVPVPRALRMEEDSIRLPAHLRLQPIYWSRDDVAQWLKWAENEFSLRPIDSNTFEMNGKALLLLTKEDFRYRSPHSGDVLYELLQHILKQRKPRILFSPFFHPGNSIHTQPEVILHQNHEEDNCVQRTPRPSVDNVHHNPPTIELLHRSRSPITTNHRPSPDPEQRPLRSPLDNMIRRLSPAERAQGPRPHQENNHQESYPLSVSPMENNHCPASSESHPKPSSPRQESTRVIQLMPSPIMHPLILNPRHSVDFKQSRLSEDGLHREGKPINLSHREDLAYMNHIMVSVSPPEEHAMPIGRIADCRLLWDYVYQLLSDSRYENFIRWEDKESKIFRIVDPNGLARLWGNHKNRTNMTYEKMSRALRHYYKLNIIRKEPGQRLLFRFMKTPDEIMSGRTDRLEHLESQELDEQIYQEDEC
Chain of ETV1 (P50549 whole entry): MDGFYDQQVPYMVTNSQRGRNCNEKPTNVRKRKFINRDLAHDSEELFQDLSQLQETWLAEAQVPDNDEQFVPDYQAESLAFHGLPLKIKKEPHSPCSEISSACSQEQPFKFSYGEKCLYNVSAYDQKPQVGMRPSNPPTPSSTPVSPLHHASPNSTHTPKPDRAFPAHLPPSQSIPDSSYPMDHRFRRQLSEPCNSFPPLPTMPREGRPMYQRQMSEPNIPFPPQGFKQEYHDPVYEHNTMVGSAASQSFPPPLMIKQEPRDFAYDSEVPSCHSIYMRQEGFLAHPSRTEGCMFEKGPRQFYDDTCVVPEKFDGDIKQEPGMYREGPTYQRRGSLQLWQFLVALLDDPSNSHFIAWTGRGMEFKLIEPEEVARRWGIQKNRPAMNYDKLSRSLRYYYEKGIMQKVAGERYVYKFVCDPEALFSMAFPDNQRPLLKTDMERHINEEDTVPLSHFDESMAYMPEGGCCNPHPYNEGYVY
Chain of ETV5 (P41161 whole entry): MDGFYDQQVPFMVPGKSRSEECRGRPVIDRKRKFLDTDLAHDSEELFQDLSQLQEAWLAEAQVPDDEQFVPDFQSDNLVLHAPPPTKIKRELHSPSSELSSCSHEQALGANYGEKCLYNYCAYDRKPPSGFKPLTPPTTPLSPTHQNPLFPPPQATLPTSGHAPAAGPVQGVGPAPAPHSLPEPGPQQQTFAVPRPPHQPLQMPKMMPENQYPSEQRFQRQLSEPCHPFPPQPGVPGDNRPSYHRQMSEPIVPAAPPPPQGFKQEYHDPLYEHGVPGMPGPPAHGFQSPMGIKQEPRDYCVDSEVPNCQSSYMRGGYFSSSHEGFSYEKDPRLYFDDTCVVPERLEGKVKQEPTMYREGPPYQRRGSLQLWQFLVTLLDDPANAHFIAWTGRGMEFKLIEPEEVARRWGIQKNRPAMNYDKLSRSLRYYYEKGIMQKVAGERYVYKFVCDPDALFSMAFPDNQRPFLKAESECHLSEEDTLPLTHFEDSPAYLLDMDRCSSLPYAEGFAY
Chain of SPIB (Q01892 whole entry): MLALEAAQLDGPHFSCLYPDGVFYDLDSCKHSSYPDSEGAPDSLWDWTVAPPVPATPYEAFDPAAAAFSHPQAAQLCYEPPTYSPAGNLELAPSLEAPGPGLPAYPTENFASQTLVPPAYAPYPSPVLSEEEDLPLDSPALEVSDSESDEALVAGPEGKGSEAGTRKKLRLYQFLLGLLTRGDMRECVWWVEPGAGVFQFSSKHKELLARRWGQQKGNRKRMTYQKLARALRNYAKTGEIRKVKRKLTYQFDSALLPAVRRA

**Q.** Which binding signal [1] does the source give for CAATGT here?
**A.** The binding signal was 1.06 fold enrichment (6-mer frequency, TF over GST control).

**Q.** And the binding signal [2]?
**A.** Its binding signal is 1.02 fold enrichment (6-mer frequency, TF over GST control).

**Q.** What about the binding signal [3] of the same sequence?
**A.** Its binding signal is 1.05 fold enrichment (6-mer frequency, TF over GST control).

**Q.** And the binding signal [4]?
**A.** The binding signal was 1.04 fold enrichment (6-mer frequency, TF over GST control).

**Q.** And the binding signal [5]?
**A.** Its binding signal is 1.01 fold enrichment (6-mer frequency, TF over GST control).

**Q.** What about the binding signal [6] of the same sequence?
**A.** The binding signal was 1.02 fold enrichment (6-mer frequency, TF over GST control).

**Q.** And the binding signal [7]?
**A.** The binding signal was 1.13 fold enrichment (6-mer frequency, TF over GST control).

**Q.** And the binding signal [8]?
**A.** Its binding signal is 1.06 fold enrichment (6-mer frequency, TF over GST control).

**Q.** And the binding signal [9]?
**A.** The binding signal was 1.1 fold enrichment (6-mer frequency, TF over GST control).

**Q.** And the binding signal [10]?
**A.** Its binding signal is 1.07 fold enrichment (6-mer frequency, TF over GST control).

**Q.** And the binding signal [11]?
**A.** Its binding signal is 1.05 fold enrichment (6-mer frequency, TF over GST control).

**Q.** And the binding signal [12]?
**A.** Its binding signal is 1.03 fold enrichment (6-mer frequency, TF over GST control).

**Q.** And the binding signal [13]?
**A.** The binding signal was 1.07 fold enrichment (6-mer frequency, TF over GST control).

**Q.** What about the binding signal [14] of the same sequence?
**A.** The binding signal was 1.09 fold enrichment (6-mer frequency, TF over GST control).

**Q.** And the binding signal [15]?
**A.** Its binding signal is 1.03 fold enrichment (6-mer frequency, TF over GST control).

**Q.** What about the binding signal [16] of the same sequence?
**A.** The binding signal was 1.05 fold enrichment (6-mer frequency, TF over GST control).
